About 2,000 (36%) of roughly 5,500 compounds were called active. Roughly 18% stayed inconclusive and do not appear here. Rule as the data show it: active = normalized growth mostly below about 0.91 (no sharp cut-off); inconclusive = no clear call, values can overlap the other calls; inactive = mostly above about 0.92. This is one part of the list.
Test: chemical genetic growth profiling, strain panel (AID 1159580);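 also: tested at 20 µM; growth read once vehicle control cultures reached saturation at 30 °C; 1 = growth at the plate median or of vehicle wells; lower values mean less growth of the strain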
Details: S. cerevisiae deletion strains, growth OD
[1] = locus YAL040C, strain CLN3, active compounds read low
[2] = locus YCL061C, strain MRC1 (second series), active compounds read low
[3] = locus YDR363W, strain ESC2, active compounds read low
[4] = locus YER002W, strain NOP16, active compounds read low
[5] = locus YGR078C, strain PAC10, active compounds read low
[6] = locus YGR229C, strain SMI1, active compounds read low
[7] = locus YMR307W, strain GAS1, active compounds read low
[8] = locus YNL153C, strain GIM3, active compounds read low
[9] = locus YNL175C, strain NOP13, active compounds read low
[10] = locus YNL197C, strain WHI3, active compounds read low
[11] = locus YNL224C, strain SQS1, active compounds read low
[12] = locus YOR083W, strain WHI5 (second series), active compounds read low
[13] = locus YMR263W, strain SAP30, active compounds read low
[14] = locus YNL128W, strain TEP1, active compounds read low
[15] = locus YNL322C, strain KRE1, active compounds read low
[16] = locus YPL241C, strain CIN2, active compounds read low
[17] = locus YJR075W, strain HOC1, active compounds read low

Measured: normalized growth

NC(=O)C1=CN(C2OC(COP(=O)(O)OP(=O)(O)OC[C@H]3O[C@@H](n4cnc5c(N)ncnc54)C(OP(=O)(O)O)[C@H]3O)C(O)C2O)C=CC1 (stereo partly drawn)
inactive: [1] 0.989 | [2] 0.997 | [3] 0.976 | [4] 0.977 | [5] 0.979 | [6] 1 | [7] 1 | [8] 1.02 | [9] 0.98 | [10] 0.986 | [11] 1 | [12] 0.991

CCCN1CCC[C@H](c2cccc(O)c2)C1
inactive: [1] 1 | [2] 0.999 | [3] 1.03 | [4] 0.988 | [5] 1.01 | [6] 1 | [13] 0.993 | [7] 0.992 | [14] 1.01 | [8] 1.18 | [9] 0.995 | [10] 1.01 | [11] 1 | [15] 1 | [12] 1 | locus YPL055C, strain LGE1, active compounds read low 0.994 | [16] 1.01

CCCN1CCC[C@@H](c2cccc(C#N)c2)C1
inactive: locus YAL013W, strain DEP1, active compounds read low 1.01 | [1] 0.986 | [2] 1.01 | locus YDR150W, strain NUM1, active compounds read low 0.994 | [3] 1.04 | [4] 0.989 | [6] 1.04 | [17] 1 | [13] 1.01 | [9] 0.993 | [10] 1.04 | [11] 1.01 | [15] 1 | [12] 0.978

CCCN1CCC[C@@H](c2cccc(O)c2)C1
inactive: [1] 0.98 | [2] 1 | [3] 1.03 | [4] 0.983 | [5] 0.984 | [6] 0.999 | [17] 1 | [13] 1 | [7] 0.996 | [14] 0.999 | [9] 1.01 | [11] 0.993 | [12] 1.01 | [16] 0.999
active: [10] 0.446
